The target in test [1] is Ribosomal protein S6 kinase alpha-6 (Homo sapiens) (UniProt Q9UK32). As to conditions: at 1 µM.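 Note: each value is a mean inhibition of RSK4 from a GSK PKIS panel screen.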
The target of test [2] is T1, Serine/threonine-protein kinase Sgk1 (Homo sapiens) (UniProt O00141).
T1 sequence (whole entry): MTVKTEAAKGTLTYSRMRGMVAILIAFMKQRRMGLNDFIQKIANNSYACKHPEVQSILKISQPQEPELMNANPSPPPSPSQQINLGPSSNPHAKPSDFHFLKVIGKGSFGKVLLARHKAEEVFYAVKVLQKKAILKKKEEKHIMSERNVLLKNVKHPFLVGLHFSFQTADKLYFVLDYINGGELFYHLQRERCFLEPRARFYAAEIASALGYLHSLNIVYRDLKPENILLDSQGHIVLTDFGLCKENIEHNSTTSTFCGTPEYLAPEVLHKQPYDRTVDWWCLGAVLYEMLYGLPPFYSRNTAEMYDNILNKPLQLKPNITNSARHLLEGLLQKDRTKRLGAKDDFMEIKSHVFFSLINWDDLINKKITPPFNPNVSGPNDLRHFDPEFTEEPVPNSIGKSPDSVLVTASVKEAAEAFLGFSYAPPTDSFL
The note with it: at 0.1 µM.

Test [3] has as its target T1, Serine/threonine-protein kinase Sgk1 (Homo sapiens). The note with it: at 1 µM.
The target of test [4] is T2, Serine/threonine-protein kinase Sgk2 (Homo sapiens) (UniProt Q9HBY8).
T2 sequence (whole entry): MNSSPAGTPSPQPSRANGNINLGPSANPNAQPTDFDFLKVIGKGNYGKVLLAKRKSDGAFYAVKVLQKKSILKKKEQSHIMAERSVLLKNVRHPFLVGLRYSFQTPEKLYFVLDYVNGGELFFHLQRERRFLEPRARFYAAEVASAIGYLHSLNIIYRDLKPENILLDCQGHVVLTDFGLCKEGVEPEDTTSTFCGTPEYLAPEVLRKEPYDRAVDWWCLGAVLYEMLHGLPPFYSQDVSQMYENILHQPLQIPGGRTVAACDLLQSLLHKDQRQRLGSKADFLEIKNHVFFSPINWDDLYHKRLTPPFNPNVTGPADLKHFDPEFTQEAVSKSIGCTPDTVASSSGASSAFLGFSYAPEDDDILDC
As to conditions: at 0.1 µM.

For test [5], the target named is T2, Serine/threonine-protein kinase Sgk2 (Homo sapiens). The note with it: at 1 µM.
Test [6] concerns the target T3, Serine/threonine-protein kinase Sgk3 (Homo sapiens) (UniProt Q96BR1).
T3 sequence (whole entry): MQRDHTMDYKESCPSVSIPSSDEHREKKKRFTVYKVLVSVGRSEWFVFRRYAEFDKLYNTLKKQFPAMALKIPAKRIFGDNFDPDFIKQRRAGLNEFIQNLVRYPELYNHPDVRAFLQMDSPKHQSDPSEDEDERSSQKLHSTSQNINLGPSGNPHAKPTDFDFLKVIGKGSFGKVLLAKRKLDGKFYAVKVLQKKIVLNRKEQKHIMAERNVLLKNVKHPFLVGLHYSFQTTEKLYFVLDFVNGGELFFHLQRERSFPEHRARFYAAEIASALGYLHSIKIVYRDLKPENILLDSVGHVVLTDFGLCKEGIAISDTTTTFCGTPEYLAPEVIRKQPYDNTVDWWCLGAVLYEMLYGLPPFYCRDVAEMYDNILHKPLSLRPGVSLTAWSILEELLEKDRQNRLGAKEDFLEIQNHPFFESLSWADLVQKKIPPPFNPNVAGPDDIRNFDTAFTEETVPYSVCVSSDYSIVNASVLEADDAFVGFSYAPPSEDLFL
The note with it: at 0.1 µM.

The target of test [7] is T3, Serine/threonine-protein kinase Sgk3 (Homo sapiens). As to conditions: at 1 µM.
For test [8], the target named is 5'-AMP-activated protein kinase catalytic subunit alpha-1 (Homo sapiens) (UniProt Q13131). As to conditions: at 0.1 µM.
5'-AMP-activated protein kinase catalytic subunit alpha-1 (Homo sapiens), sequence (Q13131 whole entry, looked up): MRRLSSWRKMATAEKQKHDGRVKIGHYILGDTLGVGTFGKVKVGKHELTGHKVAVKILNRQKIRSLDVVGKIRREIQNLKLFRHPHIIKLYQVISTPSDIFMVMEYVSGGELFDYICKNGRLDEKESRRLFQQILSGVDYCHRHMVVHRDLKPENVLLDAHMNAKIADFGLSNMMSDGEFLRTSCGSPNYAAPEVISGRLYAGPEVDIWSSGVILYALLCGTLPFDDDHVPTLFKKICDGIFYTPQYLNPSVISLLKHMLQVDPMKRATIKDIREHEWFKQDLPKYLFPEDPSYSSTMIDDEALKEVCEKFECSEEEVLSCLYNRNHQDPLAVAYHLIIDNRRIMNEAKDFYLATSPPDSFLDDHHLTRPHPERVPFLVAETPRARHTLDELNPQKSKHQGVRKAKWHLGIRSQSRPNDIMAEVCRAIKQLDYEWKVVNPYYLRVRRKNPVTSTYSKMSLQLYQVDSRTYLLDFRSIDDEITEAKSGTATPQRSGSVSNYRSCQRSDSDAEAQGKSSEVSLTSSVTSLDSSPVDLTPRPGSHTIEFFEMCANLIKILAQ
Test [9] has the same target. The note with it: at 1 µM.
For test [10], the target named is 5'-AMP-activated protein kinase catalytic subunit alpha-2 (Homo sapiens) (UniProt P54646). As to conditions: at 0.1 µM.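 Note: mean inhibition measured on the AMPK complex of alpha2, beta1 and gamma1 subunits.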
5'-AMP-activated protein kinase catalytic subunit alpha-2 (Homo sapiens), sequence (P54646 whole entry, looked up): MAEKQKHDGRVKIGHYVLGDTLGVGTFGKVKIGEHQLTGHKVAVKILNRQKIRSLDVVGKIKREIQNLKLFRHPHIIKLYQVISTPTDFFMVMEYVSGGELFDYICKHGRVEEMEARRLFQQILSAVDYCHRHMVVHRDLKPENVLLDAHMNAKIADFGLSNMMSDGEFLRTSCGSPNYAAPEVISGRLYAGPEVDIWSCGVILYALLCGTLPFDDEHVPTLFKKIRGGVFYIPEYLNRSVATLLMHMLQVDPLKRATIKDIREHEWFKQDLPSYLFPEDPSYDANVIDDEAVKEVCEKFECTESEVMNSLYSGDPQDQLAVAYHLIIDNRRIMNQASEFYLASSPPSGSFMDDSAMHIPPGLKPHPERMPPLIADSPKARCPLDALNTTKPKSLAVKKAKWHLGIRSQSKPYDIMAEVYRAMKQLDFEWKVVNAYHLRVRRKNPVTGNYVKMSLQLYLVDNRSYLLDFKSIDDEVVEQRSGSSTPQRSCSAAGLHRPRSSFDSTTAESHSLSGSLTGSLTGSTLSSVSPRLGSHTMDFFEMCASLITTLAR

Where “and” joins values, the source holds several entries; their conditions need not be identical. Identical values can stand only once.

Ribosomal protein S6 kinase alpha-6 (Homo sapiens), sequence (Q9UK32 whole entry): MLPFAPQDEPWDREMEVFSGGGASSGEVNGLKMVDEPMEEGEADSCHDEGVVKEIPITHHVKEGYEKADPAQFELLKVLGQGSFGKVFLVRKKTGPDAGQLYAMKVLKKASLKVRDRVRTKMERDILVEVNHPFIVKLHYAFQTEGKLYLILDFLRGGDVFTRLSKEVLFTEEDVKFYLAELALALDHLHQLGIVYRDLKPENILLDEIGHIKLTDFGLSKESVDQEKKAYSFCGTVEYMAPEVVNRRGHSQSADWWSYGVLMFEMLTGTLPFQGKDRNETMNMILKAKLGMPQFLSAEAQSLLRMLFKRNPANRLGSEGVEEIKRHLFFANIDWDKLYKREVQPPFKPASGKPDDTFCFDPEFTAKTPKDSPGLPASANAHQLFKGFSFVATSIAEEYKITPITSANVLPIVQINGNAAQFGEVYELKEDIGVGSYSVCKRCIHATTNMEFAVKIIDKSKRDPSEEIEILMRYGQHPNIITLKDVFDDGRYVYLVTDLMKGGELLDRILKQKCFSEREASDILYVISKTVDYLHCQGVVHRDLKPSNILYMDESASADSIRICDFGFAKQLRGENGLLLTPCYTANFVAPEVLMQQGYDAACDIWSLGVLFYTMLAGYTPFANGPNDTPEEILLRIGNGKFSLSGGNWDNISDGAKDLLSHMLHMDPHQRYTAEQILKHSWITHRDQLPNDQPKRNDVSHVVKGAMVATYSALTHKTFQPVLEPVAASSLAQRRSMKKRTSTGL

Regarding `COc1ccccc1-c1cc(/C=C2\C(=O)Nc3ncc(Br)cc32)cc(Br)c1O`, the inhibition (usually the drop in the measured response relative to a control, in per cent) in test [1] is 2.05%; in [2] it was 4.47%; in test [3] it was 5.53%; in test [4], 3.23%; in test [5] it was 2.58%; in test [6] it was 4.46%. Also, the inhibition turned out to be 0.16% in [7], 4.85% in test [8], 9.85% in test [9] and 5.58% in test [10].

Regarding `CCS(=O)(=O)c1ccc(OC)c(Nc2ncc(-c3cccc(C(C)=O)c3)o2)c1`, the inhibition in [1] is 2.13%; in test [2], 0.32%; in [3] it was 5.11%; in [4], 2.27%; in [5] it was 3.41%; in [6] it was 1.59%. For the same molecule, the inhibition in test [7] was 2.93%; in [8], 2.21%; in [9], 4.72%; in test [10], -0.37%.

Turning to `COc1c(C(N)=O)cc(-c2ccc(Cl)cc2)cc1-c1ccc(S(N)(=O)=O)cc1`, the inhibition was 3.2% in test [1]; 0.41% in test [2]; 2.71% in [3]; 5.14% in test [4]; 5% in test [5]; 1.37% in test [6]. Further, the inhibition stood at 3% in test [7], 1.83% in test [8], 4.47% in test [9] and 7.86% in test [10].

Take `CC1=C(C(=O)Nc2ccc3[nH]ncc3c2)C(c2ccc(F)cc2)N=C(c2ccc(C(F)(F)F)nc2)N1` (stereo not given): the inhibition in [1] amounted to 0.46%; in test [2], 1.43%; in [3], 2.75%; in test [4], 2.27%; in [5] it was 4.47%; in [6], 4.38%. For the same molecule, the inhibition in [7] amounted to 2.31%; in test [8], 1.92%; in [9], 8.74%; in test [10], 0.84%.

Take `CN1CCC(C(=O)Nc2n[nH]c3nc(-c4ccc(O)cc4)c(Br)cc23)CC1`: the inhibition in test [1] is 12.7% and 9.62%; in test [2], 5.12% and 1.94%; in test [3] it was 10.4% and 4.16%; in test [4] it was 3.28% and 2.28%; in test [5] it was 6.79% and 6.21%; in [6] it was 1.96% and 6.46%. In addition, the inhibition in test [7] was 6.31% and 0.32%; in test [8], 5.11% and 1.11%; in test [9] it was 18.7% and 10.6%; in test [10] it was 3.96% and 2.49%.

Consider `NS(=O)(=O)c1ccc(N/N=C2\C(=O)Nc3cccc(CCc4ccncc4)c32)cc1`, for which the inhibition in [1] is 7.42%; in test [2] it was 1.76%; in test [3] it was 1.65%; in [4], 3.09%; in test [5] it was -0.79%; in test [6] it was -1.13%. For the same molecule, the inhibition in [7] was -0.92%; in [8] it was 4.83%; in test [9], 8.26%; in [10] it was 3.2%.

Take `COc1ccc(-c2nn3ncccc3c2-c2ccnc(Nc3ccc(F)c(F)c3)n2)cc1`: the inhibition in test [1] came to 1.98%; in [2], 3.06%; in test [3], 9.35%; in test [4] it was 5.4%; in [5], 7.74%; in [6], 5.09%. Further, the inhibition was determined as 6.1% in test [7], 5.22% in [8], 9.36% in test [9] and 2.91% in test [10].

Regarding `CCOc1ccc2c(-c3ccnc(Nc4cc(OC)cc(C(F)(F)F)c4)n3)cnn2n1`, the inhibition in test [1] was 0.36%; in test [2] it was -0.01%; in test [3] it was 1.56%; in test [4], 0.96%; in test [5], 3.1%; in test [6] it was 1.37%. Also, the inhibition is -0.48% in test [7], 0.25% in [8], 1.28% in test [9] and 1.34% in test [10].

For the molecule `N#Cc1ccc2c(-c3ccnc(NC4CC4)n3)c(-c3ccc(F)cc3)nn2c1`, the inhibition in test [1] was 1.24%; in test [2], 1.64%; in test [3], 1.98%; in test [4], -0.02%; in test [5] it was -1.14%; in [6] it was 2.02%. The inhibition in [7] was found to be 1.13%; in test [8] it was 0.78%; in [9], 0.77%; in test [10], 0.36%.

Regarding `Cn1c(-c2nonc2N)nc2cnccc21`, the inhibition in test [1] was determined as 5.91%; in test [2] it was 3.35%; in [3], 6.24%; in [4], 5.57%; in test [5], 10.7%; in [6] it was 2.77%. Also, the inhibition in test [7] amounted to 13.6%; in [8] it was 3.36%; in test [9], 3.2%; in test [10], 0.94%.

In the case of `COC(=O)Nc1nc2cc(Oc3ccc(NC(=O)Nc4ccccc4)cc3)ccc2[nH]1`, the inhibition is 0.36% in test [1]; 2.77% in [2]; 5.31% in test [3]; 0.16% in test [4]; 3.69% in [5]; 3.38% in test [6]. Besides, the inhibition came to 5.17% in test [7], 2.62% in test [8], 2.79% in test [9] and 0.01% in test [10].

Turning to `NS(=O)(=O)c1cccc(N/C=C2\C(=O)Nc3ccccc32)c1`, the inhibition in test [1] stood at 22.4%; in test [2] it was 6.58%; in [3], 26.9%; in test [4] it was 4.31%; in test [5], 11.5%; in test [6], 6%. Moreover, the inhibition in test [7] was determined as 5.21%; in test [8], 3.31%; in test [9], 12%; in test [10], 4.65%.

Turning to `Nc1nccc(-c2c(-c3ccc(F)cc3)ncn2C2CCNCC2)n1`, the inhibition was 4.21% and 1.38% in test [1]; 0.06% and 1.23% in test [2]; 2.06% and 1.69% in test [3]; -3% and 1.37% in [4]; 0.49% and 1.29% in [5]; -1.13% and 1.78% in [6]. Also, the inhibition in test [7] was -2.95% and -0.32%; in test [8] it was -1.82% and 0.38%; in [9], 0.26% and 0.1%; in test [10] it was -1.29% and 1.97%.

For the molecule `NS(=O)(=O)c1ccc(N/N=C2\C(=O)Nc3ccc(C(=O)NCc4ccncc4)cc32)cc1`, the inhibition in test [1] is 11.3%; in [2], 3.41%; in test [3] it was 12.9%; in test [4], 0.65%; in test [5] it was 8.08%; in [6] it was 4.07%. Besides, the inhibition in [7] came out at 8.33%; in test [8] it was 41.7%; in [9], 75.5%; in [10] it was 5.3%.

As to `O=C(O[C@H]1CN[C@H](C#Cc2cc3ncnc(Nc4ccc5c(ccn5Cc5cc(F)ccc5F)c4)c3s2)C1)N1CCOCC1`, the inhibition in test [1] was found to be 2.42%; in test [2], 3.69%; in [3] it was 3.13%; in test [4], 4.36%; in [5], 0.96%; in test [6], 3.53%. For the same molecule, the inhibition in [7] stood at 3.51%; in [8], 3.06%; in test [9], 1.13%; in [10], 3.89%.

`CN1CCN(Cc2ccc(-c3cc4ncnc(Nc5ccc(OCc6cccc(F)c6)c(Cl)c5)c4s3)o2)CC1`: the inhibition is 2.87% and 4.99% in test [1]; 2.87% and 4.63% in [2]; 3.57% and 7.64% in [3]; 1.23% and 4.49% in test [4]; 1.46% and 3.55% in test [5]; 1.48% and 4.43% in test [6]. Besides, the inhibition is 2.48% and 5.69% in test [7]; 2.4% and 5.32% in [8]; 3% and 5.69% in test [9]; 3.72% and 4.13% in test [10].

Consider `FC(F)(F)CNc1nccc(-c2cnn3ncccc23)n1`, for which the inhibition came to 0.2% in test [1]; 1.25% in [2]; 1.46% in test [3]; 0% in test [4]; 0.87% in test [5]; 2.93% in [6]. Besides, the inhibition in [7] stood at 4.28%; in test [8], 1.91%; in test [9], 2.67%; in test [10], 0.68%.

For `CS(=O)(=O)Nc1ccc(-c2cc(-c3ccccc3)cc(C(N)=O)c2N)cc1`, the inhibition stood at 0.06% in test [1]; 0.87% in test [2]; 2.29% in test [3]; 9.08% in [4]; 0.51% in test [5]; 0.13% in test [6]. Besides, the inhibition in [7] came out at 2.54%; in [8] it was 0.7%; in [9], 1.42%; in [10], 5.24%.

For `CN(c1ccc(NC(=O)NCCN2CCOCC2)cc1)c1ccnc(Nc2ccc(CS(C)(=O)=O)cc2)n1`, the inhibition turned out to be 2.33% in test [1]; 2.3% in [2]; 5% in [3]; 1.89% in [4]; 3.1% in [5]; 4.46% in [6]. Further, the inhibition turned out to be 2.63% in test [7], 3.65% in test [8], 4.22% in test [9] and 0.93% in [10].

Values taken from ChEMBL document CHEMBL1961873, “Compounds: GSK PKIS; Assays: Nanosyn kinase panel” (2012).
